The values below come from PubChem BioAssay (NCI).

Each structure is given as a SMILES string. About 83,000 compounds went through this panel and 20% of them were active in at least one assay; those are over-represented in the sample as a whole.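 Values shown are percent growth following 48 h exposure of cells in 96-well plates to a single concentration of compound; below 10 was considered active.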 Active and inactive are the calls of the source.

The test system of this assay is MDA-MB-468 breast. The assay is described as follows: NCI-60 one-dose screen, 48 h (100 = growth as untreated, 0 = no growth, -100 = all killed). As to conditions: 10 µM unless noted.
As to `COc1cc(C2CC(c3cc(OC)c(OCCCOc4ccc(-n5c(/C=C/c6ccccc6)nc6ccccc6c5=O)cc4)c(OC)c3)=NO2)cc(OC)c1OC` (stereo unspecified), the growth is 104% (inactive). The result for `CCN1CCN(Cc2ccc(NC(=O)Nc3nc(-c4cc(OC)c(OC)c(OC)c4)cs3)cc2C(F)(F)F)CC1` reads -0.339% (active); that for `O=c1c2ccccc2c(=O)c2c1sc1c(=O)c3ccc(O)cc3c(=O)c12`, -43.6% (active).

On to `COc1ccc(-c2nc(SCCC(C)C)nc(N/N=C(/C)c3ccc(N)cc3)c2C#N)cc1`, for which the growth was 103% (inactive). In the case of `CN=S(=O)(NC(=O)c1ccc(Cl)cc1Cl)c1ccc(Br)s1` (stereo unspecified) it was 88.3% (inactive). On to `Cc1csc(N/N=C/c2ccncc2)n1`, for which the growth is 107% (inactive).
